We go through seven compounds from PubChem BioAssay.

The nature of assay [1]: rapamycin-like changes in RPL19A-GFP expression – cell-based, S. cerevisiae, multiplex flow cytometry, primary screen (AID 1862; in the data active = percent of DMSO control GFP below about 86%;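 note: lower values mimic rapamycin by blocking the RPL19A rise seen in DMSO cells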). Particulars: S. cerevisiae RPL19A-GFP strain, flow cytometry fluorescence, 3 h; at 10 µM; stronger effect = lower value.
Assay [2] can be described thus: TOR pathway GLN3 branch reporter MEP2-GFP changes – S. cerevisiae, multiplex flow cytometry, primary screen (AID 1867;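 active = GFP response, as percent of the DMSO control, above the screen-wide mean plus 3 SD, about 139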;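 note: median GFP channel fluorescence of barcode-gated MEP2-GFP cells measured by flow cytometry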). The following applies: S. cerevisiae MEP2-GFP strain, 3 h, at 10 µM, stronger effect = higher value.
A short description of assay [3]: TOR pathway RTG branch CIT2 reporter changes – S. cerevisiae, GFP fusion, multiplex flow cytometry, primary screen (AID 1870;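 active = percent response above a set limit, the screen-wide mean plus 3 SD, cut at about 130% in these data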;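 note: barcoded CIT2-GFP strain pooled with four other GFP strains with rapamycin as positive control; median GFP fluorescence per well over plate mean of DMSO wells so 100% = DMSO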). Particulars: S. cerevisiae CIT2-GFP expression, 3 h, at 10 µM, stronger effect = higher value.
The nature of assay [4]: TOR pathway LAP4-GFP level changes – S. cerevisiae, multiplex flow cytometry, primary screen (AID 1873;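 active = GFP signal, as percent of the solvent control, above the screen mean plus 3 SD, about 149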). The following applies: S. cerevisiae LAP4-GFP expression, 3 h, at 10 µM, stronger effect = higher value.
The nature of assay [5]: yeast AGP1-GFP level changes, GLN3 branch – cell-based, multiplex flow cytometry, S. cerevisiae, primary screen (AID 1887;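 active = GFP signal above the screen-wide mean plus 3 SD, that is over about 124.5% of the solvent control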;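 note: AGP1-GFP fusion strain of S. cerevisiae within a five-strain barcoded multiplex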). The following applies: 3 h, at 10 µM, stronger effect = higher value.
Assay [6] is described as follows: reduced mouse 2C T cell binding to pMHC/ICAM-1 vesicles – MLPCN validation set, flow cytometry, LFA-1/ICAM-1 modulator project, pilot screen (AID 2523;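 active = response below a set limit, under 55% cells CD8-positive and vesicle-bound, and CD8 cells' 90th-percentile brightness under 279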;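 for vesicle binding response: mean PE anti-B7-1 fluorescence of CD8+ cells relative to row control; 100% = QL9-loaded vesicles with DMSO vehicle in the same plate row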). The following applies: 2C mouse CD8+ T cells, at 7 µM, stronger effect = lower value; double positive events: measured here: CD8+/vesicle+ event percentage.
Assay [7] has as its target Integrin beta-1 (Homo sapiens) + Integrin alpha-4 (Homo sapiens) (UniProt P13612+P05556). The assay can be described thus: alpha4beta1 integrin LIBS antibody binding reduction – U937 cells, HUTS-21 mAb, flow cytometry, validation set, VLA-4 allosteric modulator project, pilot screen (AID 2674;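 active = inhibition above 50%, about 3 SD of the validation set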;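 note: antibody binding induced by the VLA-4 ligand LDV present at three times its Kd; 0% = LDV ligand with antibody and no compound and 100% = antibody without LDV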). The following applies: HUTS-21 LIBS mAb binding, at 6.7 µM, stronger effect = higher value.

Assay [8] is described as follows: calorie-restriction mimetic ROS inhibitors, yeast – validation compound set, pilot screen (AID 2706;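 active = superoxide response below 65% of plate, a cut near 3 SD across the whole screen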;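 note: yeast exposed to compound for one week at 30 degrees C before staining; 100% = mean of all compound wells on the same plate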). Particulars: S. cerevisiae aging, superoxide DHE fluorescence; at 10 µM; stronger effect = lower value.
The target of assay [9] is Beta-adrenergic receptor kinase 1 (Homo sapiens) (UniProt P25098). The assay can be described thus: GRK2 binders displacing RNA aptamer, biochemical, validation, human GRK2, bead flow cytometry (AID 488806;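 active = aptamer binding inhibition above 30%, about 3 SD of noise from non-fluorescent compounds; inactive = inhibition at or below 30%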). Particulars: bead-bound GRK2, FAM-aptamer displacement, at 10 µM, stronger effect = higher value.
Assay [10] addresses AP-2 complex subunit beta (Homo sapiens) (UniProt P63010). The assay can be described thus: beta-arrestin/AP2 interaction blockers – biochemical, validation set, GST-AP2 beads, flow cytometry, pilot screen (AID 504541;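 active = inhibition above 54%, about 3 SD of non-fluorescent compounds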;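 note: AP2 carries R879A mutation and is captured from E. coli lysate; bead-bound FITC arrestin peptide fluorescence measuring arrestin peptide binding to AP2; 0% = DMSO wells and 100% = excess unlabeled arrestin peptide control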). The following applies: FITC arrestin peptide, at 10 µM, stronger effect = higher value.
Assay [11] in a line: cytosolic pH regulators acting via V-ATPase – S. cerevisiae, pHLuorin, HTS validation (AID 504600; in the data active = response above about 15%;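 note: plate controls were DMSO for no effect and reference compound for full effect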). The following applies: V-ATPase proton transport, at 10 µM, stronger effect = higher value.
Assay [12] relates to anti-desmoglein-3 scFv antibody binding to human DSG3. The assay can be described thus: blockers of pathogenic pemphigus antibody–desmoglein-3 binding – biochemical, validation compound set, bead-based, flow cytometry, pilot screen (AID 588368;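 active = binding below the plate cutoff, the plate median minus 3 SD, with a reading above zero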;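 note: signal is the median channel fluorescence of bead-bound GFP antibody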). Particulars: Protein G beads, DSG3-Fc, scFv-GFP binding, at 10 µM, stronger effect = lower value.
For assay [13], the system named is Botulinum neurotoxin type F light chain protease (Clostridium botulinum). Briefly: Clostridium botulinum type F light chain protease inhibitors, microsphere substrate cleavage, validation (AID 588459). Particulars: multiplex microsphere protease substrate cleavage assay, flow cytometry; at 10 µM; stronger effect = higher value.
For assay [14], the target named is Botulinum neurotoxin type A (Clostridium botulinum) (UniProt P0DPI0). The assay can be described thus: BoNT/A light chain protease inhibitors, biochemical, multiplex microsphere flow cytometry, validation set (AID 588460). The following applies: at 10 µM, stronger effect = higher value.
Assay [15] has as its target Lethal factor (Bacillus anthracis) (UniProt P15917). The assay can be described thus: Bacillus anthracis lethal factor inhibition, microsphere flow cytometry protease assay, validation at 10 µM (AID 588461). The following applies: multiplex microsphere protease cleavage assay, stronger effect = higher value.
Assay [16] in a line: Nile Red efflux blockade in pump-expressing yeast – validation compound set, multiplex, phenotypic, pilot screen (AID 588506;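 active = efflux inhibition above 0.42, the validation set average plus 4 SD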;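 note: Nile Red retained in cells so higher fluorescence means more efflux inhibition; 0 = negative control wells and 1 = enniatin B 25 µM full block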). Particulars: S. cerevisiae pump-expressing triplex, Nile Red efflux flow cytometry; at 10 µM; stronger effect = higher value.
In assay [17] the target is ATP-binding cassette sub-family B member 6 (Homo sapiens) (UniProt Q9NP58). Briefly: blockers of ABCB6-driven porphyrin uptake – K562-ABCB6 cells, flow cytometry, validation set, pilot screen (AID 588550;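 active = inhibition above the screen-wide mean plus 3 SD, about 51%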;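 note: 0% = DMSO wells and 100% = benzethonium chloride 70 µM positive control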). Particulars: K562-ABCB6 porphyrin accumulation, 1 h, at 10 µM, stronger effect = higher value.
The nature of assay [18]: AML differentiation inducers, ER-HoxA9 marrow cells – cell-based, GFP/MAC1 double positive, flow cytometry, validation set, primary screen (AID 588685;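 active = differentiation response of at least 50%, scaled between solvent and reference control, from cells with both markers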;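 note: compound exposure lasts four days before antibody staining and flow analysis; 0% = DMSO wells and 100% = 5 µM fulvestrant positive control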). The following applies: stronger effect = higher value.
Assay [19] addresses Beta-2 adrenergic receptor (Homo sapiens) (UniProt P07550). The assay can be described thus: agonist-induced loss of surface beta2AR – cell-based, FAP fluorogen, flow cytometry, validation set, pilot screen (AID 504459;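 active = percent response above 42, roughly 3 SD of non-fluorescent test compounds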;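 note: agonist-driven loss of surface beta2AR via internalization measured by FAP dye flow cytometry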). Particulars: Am2.2-beta2AR cells, at 10 µM, stronger effect = higher value.

Inconclusive results are not listed. Activity calls are given as the source filed them. Unless noted, the rule behind the calls is not given here.

ATP-binding cassette sub-family B member 6 (Homo sapiens), sequence (Q9NP58 whole entry, looked up): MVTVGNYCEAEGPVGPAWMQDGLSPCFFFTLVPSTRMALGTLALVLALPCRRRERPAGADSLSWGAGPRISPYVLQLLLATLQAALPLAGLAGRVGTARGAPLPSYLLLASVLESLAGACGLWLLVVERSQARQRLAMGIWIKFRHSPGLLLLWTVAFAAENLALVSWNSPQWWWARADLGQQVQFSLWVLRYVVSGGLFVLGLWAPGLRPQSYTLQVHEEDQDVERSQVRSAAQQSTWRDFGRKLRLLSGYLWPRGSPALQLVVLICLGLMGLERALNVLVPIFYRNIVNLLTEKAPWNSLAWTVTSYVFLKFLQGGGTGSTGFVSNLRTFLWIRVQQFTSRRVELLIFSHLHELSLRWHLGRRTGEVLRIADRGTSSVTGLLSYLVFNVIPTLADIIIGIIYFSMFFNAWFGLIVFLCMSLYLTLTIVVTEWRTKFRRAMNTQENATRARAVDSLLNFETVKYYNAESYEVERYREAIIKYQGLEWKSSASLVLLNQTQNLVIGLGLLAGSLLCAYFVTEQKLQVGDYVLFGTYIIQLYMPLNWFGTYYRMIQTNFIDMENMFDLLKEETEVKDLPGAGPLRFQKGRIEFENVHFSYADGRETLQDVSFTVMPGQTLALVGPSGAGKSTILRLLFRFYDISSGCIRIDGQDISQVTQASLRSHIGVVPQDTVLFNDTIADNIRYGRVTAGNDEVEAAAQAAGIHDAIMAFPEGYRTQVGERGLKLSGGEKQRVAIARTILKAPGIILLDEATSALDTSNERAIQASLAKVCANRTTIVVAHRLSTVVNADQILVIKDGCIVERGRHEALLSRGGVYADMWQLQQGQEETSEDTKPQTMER
AP-2 complex subunit beta (Homo sapiens), sequence (P63010 whole entry, looked up, one chain of several): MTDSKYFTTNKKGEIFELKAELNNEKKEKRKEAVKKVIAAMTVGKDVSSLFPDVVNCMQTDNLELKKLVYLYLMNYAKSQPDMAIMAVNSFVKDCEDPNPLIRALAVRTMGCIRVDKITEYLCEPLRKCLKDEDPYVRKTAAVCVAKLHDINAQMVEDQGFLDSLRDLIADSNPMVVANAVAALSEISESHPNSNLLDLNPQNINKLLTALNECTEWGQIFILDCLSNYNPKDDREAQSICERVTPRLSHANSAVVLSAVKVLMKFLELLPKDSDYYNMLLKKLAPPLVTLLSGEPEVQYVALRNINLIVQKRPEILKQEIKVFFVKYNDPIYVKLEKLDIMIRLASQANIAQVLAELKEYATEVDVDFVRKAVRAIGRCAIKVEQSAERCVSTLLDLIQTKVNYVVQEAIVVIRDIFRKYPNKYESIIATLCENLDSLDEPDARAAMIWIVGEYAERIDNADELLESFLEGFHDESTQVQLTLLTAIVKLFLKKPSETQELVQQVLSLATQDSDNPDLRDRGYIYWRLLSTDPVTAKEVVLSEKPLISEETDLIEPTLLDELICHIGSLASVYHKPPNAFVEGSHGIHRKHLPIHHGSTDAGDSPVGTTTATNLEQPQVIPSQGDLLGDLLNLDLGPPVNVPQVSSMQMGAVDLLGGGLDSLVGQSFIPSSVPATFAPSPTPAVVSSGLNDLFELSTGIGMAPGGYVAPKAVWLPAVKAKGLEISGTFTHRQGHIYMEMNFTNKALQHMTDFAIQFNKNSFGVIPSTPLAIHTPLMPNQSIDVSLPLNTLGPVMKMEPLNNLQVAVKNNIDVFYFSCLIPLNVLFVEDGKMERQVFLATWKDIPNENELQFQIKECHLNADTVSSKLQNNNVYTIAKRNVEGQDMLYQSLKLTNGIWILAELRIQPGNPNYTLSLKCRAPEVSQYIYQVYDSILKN
Lethal factor (Bacillus anthracis), sequence (P15917 whole entry, looked up): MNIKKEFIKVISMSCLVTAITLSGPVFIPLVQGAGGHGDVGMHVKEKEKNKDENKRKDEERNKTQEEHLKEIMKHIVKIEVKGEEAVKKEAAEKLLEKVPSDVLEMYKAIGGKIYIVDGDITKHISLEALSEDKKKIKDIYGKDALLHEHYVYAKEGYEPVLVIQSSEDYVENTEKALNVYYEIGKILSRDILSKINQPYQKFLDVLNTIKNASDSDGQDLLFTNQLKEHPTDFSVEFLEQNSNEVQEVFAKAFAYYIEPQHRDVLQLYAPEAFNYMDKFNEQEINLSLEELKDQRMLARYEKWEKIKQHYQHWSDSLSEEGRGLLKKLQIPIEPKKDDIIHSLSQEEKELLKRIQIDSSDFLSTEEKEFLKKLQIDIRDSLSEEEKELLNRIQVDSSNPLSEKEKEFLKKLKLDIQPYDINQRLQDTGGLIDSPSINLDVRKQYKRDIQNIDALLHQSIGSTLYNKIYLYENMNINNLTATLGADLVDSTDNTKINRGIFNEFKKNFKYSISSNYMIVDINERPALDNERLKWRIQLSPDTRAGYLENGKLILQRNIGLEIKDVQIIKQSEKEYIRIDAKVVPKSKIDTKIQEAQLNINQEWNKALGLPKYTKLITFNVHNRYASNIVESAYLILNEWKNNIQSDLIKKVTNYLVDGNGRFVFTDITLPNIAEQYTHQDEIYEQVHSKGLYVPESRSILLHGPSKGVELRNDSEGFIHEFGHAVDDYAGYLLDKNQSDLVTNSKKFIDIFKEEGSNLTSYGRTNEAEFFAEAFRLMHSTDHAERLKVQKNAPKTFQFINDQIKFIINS
Beta-2 adrenergic receptor (Homo sapiens), sequence (P07550 whole entry, looked up): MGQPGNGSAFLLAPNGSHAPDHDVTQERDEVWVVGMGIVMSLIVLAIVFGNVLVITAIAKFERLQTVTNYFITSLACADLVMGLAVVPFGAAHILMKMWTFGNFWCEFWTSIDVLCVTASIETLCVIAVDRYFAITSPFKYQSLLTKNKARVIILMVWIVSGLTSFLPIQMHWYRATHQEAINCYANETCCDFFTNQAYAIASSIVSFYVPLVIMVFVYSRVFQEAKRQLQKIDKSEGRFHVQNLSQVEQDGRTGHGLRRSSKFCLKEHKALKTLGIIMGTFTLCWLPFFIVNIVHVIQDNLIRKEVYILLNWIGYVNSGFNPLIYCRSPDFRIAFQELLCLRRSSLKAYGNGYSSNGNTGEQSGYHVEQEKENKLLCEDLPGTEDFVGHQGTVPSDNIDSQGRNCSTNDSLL
Integrin beta-1 (Homo sapiens) + Integrin alpha-4 (Homo sapiens), sequence (P05556 whole entry, looked up): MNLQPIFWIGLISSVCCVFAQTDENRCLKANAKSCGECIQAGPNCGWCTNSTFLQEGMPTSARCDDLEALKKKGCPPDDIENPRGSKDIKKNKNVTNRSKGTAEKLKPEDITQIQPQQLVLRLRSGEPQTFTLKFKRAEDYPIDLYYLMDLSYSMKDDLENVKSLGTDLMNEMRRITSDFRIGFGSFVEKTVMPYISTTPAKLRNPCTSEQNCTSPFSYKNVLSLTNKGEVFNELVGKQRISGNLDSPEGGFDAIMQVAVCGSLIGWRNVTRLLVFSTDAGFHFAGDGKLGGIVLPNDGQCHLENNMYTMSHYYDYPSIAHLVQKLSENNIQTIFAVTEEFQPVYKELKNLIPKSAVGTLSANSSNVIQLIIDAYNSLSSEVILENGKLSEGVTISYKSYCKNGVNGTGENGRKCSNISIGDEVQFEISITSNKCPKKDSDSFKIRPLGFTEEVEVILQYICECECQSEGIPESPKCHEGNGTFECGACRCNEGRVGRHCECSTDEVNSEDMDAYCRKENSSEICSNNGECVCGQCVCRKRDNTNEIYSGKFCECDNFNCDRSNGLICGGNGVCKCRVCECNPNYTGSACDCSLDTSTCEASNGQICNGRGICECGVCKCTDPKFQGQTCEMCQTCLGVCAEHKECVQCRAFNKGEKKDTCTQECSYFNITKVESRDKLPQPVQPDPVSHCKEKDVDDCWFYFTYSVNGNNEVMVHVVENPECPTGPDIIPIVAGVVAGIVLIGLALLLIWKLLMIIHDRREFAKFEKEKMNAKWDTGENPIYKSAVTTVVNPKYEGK
Integrin beta-1 (Homo sapiens) + Integrin alpha-4 (Homo sapiens), sequence (P13612 whole entry, looked up): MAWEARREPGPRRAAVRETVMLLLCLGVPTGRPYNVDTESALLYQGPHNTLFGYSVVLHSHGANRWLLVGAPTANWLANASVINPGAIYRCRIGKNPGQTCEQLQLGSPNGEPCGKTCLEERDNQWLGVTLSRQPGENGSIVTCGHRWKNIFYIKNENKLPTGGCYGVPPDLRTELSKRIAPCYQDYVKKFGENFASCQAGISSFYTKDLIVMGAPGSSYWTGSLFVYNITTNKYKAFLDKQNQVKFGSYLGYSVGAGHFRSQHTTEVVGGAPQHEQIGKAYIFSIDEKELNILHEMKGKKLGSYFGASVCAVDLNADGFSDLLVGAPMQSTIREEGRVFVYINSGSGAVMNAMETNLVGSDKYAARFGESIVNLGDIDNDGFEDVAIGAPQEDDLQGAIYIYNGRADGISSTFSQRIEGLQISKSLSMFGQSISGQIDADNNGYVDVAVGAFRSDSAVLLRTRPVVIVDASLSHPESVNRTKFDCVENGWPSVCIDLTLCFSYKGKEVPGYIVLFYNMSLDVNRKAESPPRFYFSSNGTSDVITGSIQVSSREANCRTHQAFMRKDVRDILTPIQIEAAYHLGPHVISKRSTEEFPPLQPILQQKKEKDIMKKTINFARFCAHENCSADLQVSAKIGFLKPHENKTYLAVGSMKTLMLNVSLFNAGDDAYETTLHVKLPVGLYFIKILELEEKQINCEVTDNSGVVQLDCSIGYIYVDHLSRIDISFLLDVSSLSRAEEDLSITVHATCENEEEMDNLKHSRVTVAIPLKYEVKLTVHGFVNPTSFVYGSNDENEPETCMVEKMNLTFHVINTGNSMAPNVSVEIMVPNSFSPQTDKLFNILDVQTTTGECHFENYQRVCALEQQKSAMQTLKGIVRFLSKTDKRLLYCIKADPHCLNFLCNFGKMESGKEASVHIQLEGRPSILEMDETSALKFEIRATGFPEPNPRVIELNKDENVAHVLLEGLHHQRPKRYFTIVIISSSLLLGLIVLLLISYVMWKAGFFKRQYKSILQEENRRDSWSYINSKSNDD

As for `Cc1cc(Cl)ccc1OCC(=O)O`, the percent of DMSO control GFP in [1] is 96.8% (inactive). Also, the GFP response vs DMSO was 93.8% (inactive) in assay [2] and 105% (inactive) in assay [4]. In assay [3], the percent response of DMSO control was 109% (inactive). The GFP response, % of DMSO in [5] is 103% (inactive). The compound also came in with a double positive events in assay [6] of 60.3%. For the same compound, the vesicle binding response in assay [6] is 188% (inactive). The inhibition in [7] was 7.22% (inactive); in assay [10], -8.4% (inactive); in assay [13] it was -6.1% (inactive); in [14] it was -0.1% (inactive); in [15], 2.4% (inactive); in [17], 10% (inactive). Besides, in assay [8], the superoxide response (% of plate) was 108% (inactive). Further, the aptamer binding inhibition in [9] was -4% (inactive). Further, the response in assay [11] is -14.2% (inactive). Also, in assay [12], the binding (% of control) was 111% (inactive). The efflux inhibition (fraction of control) in assay [16] is -0.35 (inactive). The differentiation response in assay [18] was -24.4% (inactive).

Consider `CC(C)(C)NCC(O)c1cc(Cl)c(N)c(Cl)c1` (stereo unspecified), for which the percent of DMSO control GFP in assay [1] is 104% (inactive). The results for the GFP response vs DMSO in assay [2] and in assay [4] were 102% (inactive) and 99.1% (inactive), respectively. Also, the percent response of DMSO control in assay [3] was 97.6% (inactive). In [5], the GFP response, % of DMSO is 91.4% (inactive). The compound further came in with a double positive events in assay [6] of 60.7%. In addition, the vesicle binding response in [6] was 138% (inactive). In addition, the inhibition in [7] is -21.2% (inactive); in assay [10] it was -12.6% (inactive); in assay [13] it was 2.9% (inactive); in [14], 2.2% (inactive); in [15], 6.8% (inactive); in assay [17], 2% (inactive). For the same compound, the superoxide response (% of plate) in assay [8] was 94.5% (inactive). In addition, in assay [9], the aptamer binding inhibition is -1% (inactive). Moreover, the response in [11] is 1.54% (inactive). For the same compound, the binding (% of control) in [12] was 112% (inactive). Further, the efflux inhibition (fraction of control) in assay [16] is -0.28 (inactive). Also, the differentiation response in [18] is 17.4% (inactive).

Take `CN[C@H]1C[C@H]2O[C@@](C)([C@H]1OC)n1c3ccccc3c3c4c(c5c6ccccc6n2c5c31)C(=O)NC4`: in assay [1], the percent of DMSO control GFP was 104% (inactive). Moreover, the GFP response vs DMSO in [2] was 105% (inactive); in assay [4], 84.1% (inactive). For the same compound, in assay [3], the percent response of DMSO control is 107% (inactive). Further, the GFP response, % of DMSO in assay [5] is 90.8% (inactive). In assay [6], the double positive events was 64%. The vesicle binding response in [6] was 105% (inactive). Further, the inhibition in assay [7] is -86.6% (inactive); in assay [10], 0.54% (inactive); in assay [15], 6.2% (inactive); in assay [17], -76% (inactive). Besides, the values for the response in assay [19] and in [11] were 12% (inactive) and 1.34% (inactive), respectively. Moreover, the efflux inhibition (fraction of control) in assay [16] was 0.14 (inactive). The differentiation response in [18] was 12% (inactive).

For `CCNC(=S)N(C)CCc1cc2c(c(OC)c1C=C1C(=O)N(C)C(=O)N(C)C1=O)OCO2`, the percent of DMSO control GFP in assay [1] was 98.1% (inactive). Also, the GFP response vs DMSO in assay [2] is 95.9% (inactive); in assay [4], 96.4% (inactive). The percent response of DMSO control in assay [3] was 91% (inactive). In assay [5], the GFP response, % of DMSO is 96.1% (inactive). Besides, in [6], the double positive events turned out to be 62.5%. For the same compound, in assay [6], the vesicle binding response was 168% (inactive). The inhibition is 15.6% (inactive) in [7]; 27.6% (inactive) in assay [10]; 1.8% (inactive) in [13]; 1.4% (inactive) in assay [14]; 1.3% (inactive) in assay [15]; -16% (inactive) in assay [17]. Moreover, the superoxide response (% of plate) in assay [8] was 89.1% (inactive). In [9], the aptamer binding inhibition is 4% (inactive). Further, the response in assay [11] was -7.44% (inactive). Besides, the binding (% of control) in assay [12] is 100% (inactive). The efflux inhibition (fraction of control) in assay [16] was -0.16 (inactive). Besides, the differentiation response in assay [18] is 6.26% (inactive).

In the case of `CN[C@H](C)[C@H](O)c1ccccc1`, the percent of DMSO control GFP in assay [1] is 90.2% (inactive). The results for the GFP response vs DMSO in assay [2] and in [4] were 131% (inactive) and 87.5% (inactive), respectively. Also, the percent response of DMSO control in assay [3] is 102% (inactive). Besides, in assay [5], the GFP response, % of DMSO was 101% (inactive). In assay [6], this compound came in with a double positive events of 53.3%. Moreover, in assay [6], the vesicle binding response is 176% (inactive). For the same compound, the inhibition in assay [7] was 8.4% (inactive); in assay [10], 39.6% (inactive); in assay [17] it was 5% (inactive). Further, in [8], the superoxide response (% of plate) is 97.6% (inactive). In addition, the aptamer binding inhibition in assay [9] was 4% (inactive). The response in assay [19] was -9.17% (inactive); in assay [11] it was -4.76% (inactive). Moreover, the binding (% of control) in [12] was 102% (inactive). Moreover, in assay [16], the efflux inhibition (fraction of control) is 0.27 (inactive). For the same compound, the differentiation response in assay [18] is -0.82% (inactive).

Take `CCOC(=O)C(C)Oc1cc(C)cc2oc(=O)c3c(c12)CCCC3` (stereo unspecified): the percent of DMSO control GFP in [1] was 95.2% (inactive). In addition, the GFP response vs DMSO in assay [2] was 116% (inactive); in assay [4], 74.8% (inactive). Moreover, the percent response of DMSO control in assay [3] is 104% (inactive). This compound displayed a double positive events in assay [6] of 81.8%. Moreover, the inhibition was 0.64% (inactive) in [7]; -3.6% (inactive) in assay [10]; -0.4% (inactive) in assay [13]; -1.5% (inactive) in assay [14]; 0.6% (inactive) in assay [15]; 12% (inactive) in assay [17]. Further, the superoxide response (% of plate) in assay [8] was 103% (inactive). For the same compound, the aptamer binding inhibition in assay [9] is 5% (inactive). The response is 1.66% (inactive) in [19] and -8.97% (inactive) in assay [11]. In addition, the binding (% of control) in assay [12] is 97.6% (inactive). In [16], the efflux inhibition (fraction of control) was -0.46 (inactive). The differentiation response in assay [18] is -9.01% (inactive).

As for `CCOC(=O)C1=C(C)OC(N)=C(C(=O)OCC)[C@@]12C(=O)N(CC(N)=O)c1ccccc12`, the percent of DMSO control GFP in assay [1] was 90.9% (inactive). In addition, the values for the GFP response vs DMSO in [2] and in assay [4] were 120% (inactive) and 71% (inactive), respectively. Further, the percent response of DMSO control in assay [3] is 110% (inactive). The double positive events in assay [6] stood at 43.7%. In addition, the vesicle binding response in assay [6] is 66.2% (active). Moreover, the inhibition in assay [7] was 18.1% (inactive); in assay [10], -3.6% (inactive); in assay [13], 0.6% (inactive); in [14], -0.3% (inactive); in assay [15], 0.4% (inactive); in assay [17] it was 6% (inactive). Also, the superoxide response (% of plate) in [8] is 104% (inactive). The aptamer binding inhibition in [9] is -1% (inactive). The response in assay [19] was -10.5% (inactive); in assay [11] it was 1.98% (inactive). Besides, in assay [12], the binding (% of control) is 104% (inactive). Also, the efflux inhibition (fraction of control) in [16] is -0.31 (inactive). Besides, the differentiation response in assay [18] is 4.09% (inactive).
